# ANO1 activ – activates or potentiates the mouse TMEM16A chloride channel. Q8BHY3. HEK293 TMEM16A/YFP-H148Q/I152L, iodide quench fluorescence; active compounds read low. B-score at 10 µM. 340,000 tested, 0.3% active. AID 623877;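 active means fluorescence-ratio B-score plate-corrected deviation score at least 3 library SD below zero, with starting fluorescence score within 5 deviations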;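 further: channel opened by trigger with iodide after compound preincubation; score built on the fluorescence ratio of max minus min over baseline; more negative score means more quench and so TMEM16A activation or potentiation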
# M1 ag parental – counter-screen for M1 agonists: effect in parental CHO-K1 cells. Fluo-8 calcium fluorescence; scaled to maximal ATP response, vehicle zero. activation, % at 3 µM. 360,000 tested, 0.48% active. AID 602248; in the data active means activation above about 15%;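 further: untransfected CHO-K1 host cells lacking M1 receptor as counterscreen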
# CHO-K1 Ca PAM – nonselective activator or artifact in parental CHO-K1 calcium assay | ATP EC20, Fluo-8 calcium fluorescence; 0% at ATP EC20, 100% at ATP max | activation, % at 3 µM | 360,000 tested, 0.02% active | AID 602247;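 active means activation above the run cutoff, the mean activation of all test compounds plus 3 SD, cut at about 40% in these data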;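 further: peak over basal fluorescence ratio in a 140 s read after ATP addition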
# ANO1 block – mouse TMEM16A channel inhibition, primary screen; HEK293 TMEM16A/YFP iodide influx fluorescence, ionomycin; normalized B-score (activity score, 25-100; higher = stronger inhibition) at 10 µM; 310,000 tested, 1.2% active; AID 588511;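 active means ratio plate-corrected score three or more library SD toward inhibition, starting fluorescence score within five deviations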;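 further: score derived from kinetic fluorescence span divided by baseline fluorescence per well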
# CHO-K1 Ca antag – nonselective inhibitor or artifact in parental CHO-K1 cells. inhibition, % at 3 µM. ATP-induced calcium, Fluo-8 fluorescence. 360,000 tested, 0.6% active;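 active means inhibition above a per-plate cutoff, the plate's mean sample inhibition plus 3 SD, cut at about 24% in these data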;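 further: 0% = DMSO plus EC80 ATP and 100% = DMSO alone without ATP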
# NTR1 ag – activates human neurotensin receptor 1; activation, % at 20 µM; NTR1-U2OS beta-arrestin-GFP spot imaging, agonist mode; P30989; 330,000 tested, 0.17% active;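 active means activation at or above 40% of the spot to cytoplasm intensity ratio, with at least 20 cells analyzed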;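 further: 0% = DMSO without peptide and 100% = 100 nM NTR1 peptide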
# TMEM16A reconf – re-confirmation of mouse TMEM16A chloride channel inhibitors | shares compounds with ANO1 block | HEK293 TMEM16A/YFP-H148Q, iodide quench fluorescence; ionomycin added to raise cell calcium | inhibition, % at 10 µM | 2,300 tested, 39% active;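 active means mean duplicate percent inhibition, scaled so buffer wells are 0 and the reference blocker 100, over three buffer SD above buffer mean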
# HEK293 Ca mobil – calcium mobilization counter-screen hit for TMEM16A inhibitor series. shares compounds with ANO1 block. TMEM16A/YFP HEK293, Fluo4 calcium mobilization. calcium response (% of ionomycin), % at 10 µM. 2,300 tested, 2% active. AID 652231;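 active means duplicate-averaged calcium signal over 20% of the ionomycin maximum, relative to buffer baseline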;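 further: each well's signal is peak minus trough fluorescence divided by its pre-addition baseline; 0% = buffer wells and 100% = ionomycin wells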
# Parental YFP cnt – acts in parental YFP-HEK293 cells lacking TMEM16A, counter-screen; iodide YFP quench, ionomycin; shares compounds with ANO1 block; 2,300 tested, under 10 active; YFP ratio F(max-min)/F0 at 10 µM;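 active means yellow fluorescent protein signal ratio exceeding the buffer control mean by over 5 SD of those controls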;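 further: ratio is mean of duplicate wells from kinetic YFP trace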
# ClC-1 rat inh – rat ClC-1 inhibition, TMEM16A specificity screen. 2,300 tested, under 10 active. ratio percent, % at 10 µM. shares compounds with ANO1 block. CHO ClC-1-YFP, iodide influx fluorescence quench; iodide control reads 0, buffer control 100;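 active means duplicate-mean ratio percent above the mean of iodide-only control wells, which defines zero, plus 5 of their SD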;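 further: higher percent means stronger block of ClC-1 iodide influx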
# * hit, by the source's call; i = inactive; . = not tested or not shown. Rows were chosen to be rich in hits. Some 2.2% of all compounds tested hit in one or more screens of this group.
SMILES,ANO1 activ,M1 ag parental,CHO-K1 Ca PAM,ANO1 block,CHO-K1 Ca antag,NTR1 ag,TMEM16A reconf,HEK293 Ca mobil,Parental YFP cnt,ClC-1 rat inh
Cc1cccc(NC(=O)CN2C(=O)S/C(=C\c3ccc(-c4cccc(C(=O)O)c4C)o3)C2=O)c1,i,.,.,i,.,0,.,.,.,.
O=C(Nc1ccc(S(=O)(=O)NCCc2ccccc2)cc1)c1ccncc1,i,12,-22,100*,13,0,19%*,i,-0.86,-10
O=C(Nc1nnc([C@@H]2C[C@H](O)[C@@H](CO)O2)s1)c1cccc(Cl)c1,.,1,13,.,-10,.,.,.,.,.
Cc1cnc(CNC(=O)c2csc([C@@H]3C[C@H](O)[C@@H](CO)O3)n2)cn1,.,1,8,.,-1,.,.,.,.,.
CC(=O)Oc1ccc(Oc2ccc(-c3noc(C)n3)cc2)cc1,i,1,12,i,2,0,.,.,.,.
CC1Cc2ccccc2N1C(=O)CN(C)CC(=O)Nc1cccc(F)c1 (stereo not given),i,0,16,.,-8,-2,.,.,.,.
CN1CC=C2C(C#N)=C(N)C(C#N)(C#N)C(Cc3ccccc3)C2C1 (stereo not given),i,2,0,i,8,.,i,i,-0.79,-15
CCCc1ccc(C(O)c2ncc(-c3ccccc3)[nH]2)cc1 (stereo not given),.,2,-1,.,-1,.,.,.,.,.
Clc1ccc2[nH]c3c(N4CCC5(CC4)OCCO5)ncnc3c2c1,.,.,.,100*,.,1,44%*,i,-0.86,-30
COCC(=O)NCCSc1c(C)[nH]c2ccccc12,i,0,-4,100*,-2,0,i,i,-0.92,-7
O=C(Nc1ncccc1O)c1ccc(Cl)c(S(=O)(=O)N2CCCCCC2)c1,i,1,-10,i,0,0,.,.,.,.
COc1ccc(N/C(=C2\CCCC2=O)C2CCCCC2)cc1,i,0,0,i,-10,6,i,i,-1,-15
CCOC(=O)c1ccc(Nc2nc(-c3cccnc3)nc3ccccc23)cc1,i,3,11,25*,1,18,38%*,i,-1.2,-20
O=C(Nc1ccccc1)c1cc(C2CCCCN2C(=O)CCc2ccccc2)on1 (stereo not given),.,1,15,.,-6,.,.,.,.,.
COc1ccc(C)cc1NC(=O)COC(=O)Cc1ccc(-c2ccccc2)cc1,i,1,23,i,-4,1,.,.,.,.
CCCCN(CCCC)CCNC(=O)CNC(=O)c1cccs1,i,1,13,100*,2,3,i,i,-0.96,-8
CCOC1=C2[C@@H](CN(S(=O)(=O)c3ccc(C)cc3)[C@H]2c2ccccc2F)[C@H]2C(=O)N(c3ccccc3)C(=O)[C@H]2C1,.,0,-6,.,6,.,.,.,.,.
COCc1c(C(=O)OCC(=O)c2c(N)n(CC(C)C)c(=O)n(C)c2=O)oc2ccccc12,i,5,15,25*,-2,2,i,i,-1.2,-12
CCOC(=O)N1CCN(Cc2nc(-c3cccc(C)c3)no2)CC1,i,8,2,100*,-11,0,i,i,-1.1,-14
CC(=O)Nc1cccc(-c2ccnc3c2CC(C(=O)Nc2cccc(N(C)C)c2)O3)c1 (stereo not given),.,4,2,.,-18,.,.,.,.,.
COc1ccc(/C=N/NC(=O)c2cccnc2)cc1COc1ccc([N+](=O)[O-])c(C)c1,i,9,5,25*,3,12,22%*,i,-1,-16
CC(C)C(C)(C#N)NC(=O)CSc1ncnc2sc(-c3ccccc3)cc12 (stereo not given),i,4,15,25*,-10,5,i,i,-1.1,-4

# Screening results: PubChem, several laboratories
